Screening results as filed in PubChem BioAssay.
In the library only some 17% were active in any assay of this set; here they are far more common.
ClpP mod – qHTS Assay for Activators of ClpP; ATP-dependent Clp protease proteolytic subunit (Bacillus subtilis (strain 168)), P80244; Potency, µM (series often up to 57.5 µM), for inactives: at the highest dose activity change, negative = active; actives 1.9% (n = 340,000); purified B. subtilis ClpP, FRET peptide cleavage, 20 min; active = well fitted falling curve with a large enough effect; inconclusive = small, poorly fitted or top-dose-only effect; inactive = no such curve, though single readings can be large or run the other way; also: the source files actives as falling curves though it sought activators and does not explain the sign; nearly all actives have a fitted effect of over 65% in size
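Purified B. subtilis ClpP, 10 microg/mL final in Tris/HCl pH8 with KCl, BSA, glycerol and Tween-20, cleaved an Abz/nitrotyrosine-quenched decapeptide. Fluorescence (ex 320, em 430) was read at 0 and 20 min at room temperature. Delta was normalized to 5.8 microM ADEP and DMSO/no-enzyme controls.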
TDP1 inh – qHTS Assay for Inhibitors of Tyrosyl-DNA Phosphodiesterase (TDP1); recombinant TDP1, AlphaScreen DNA substrate cleavage; Potency, µM (titrated, usually from 130 µM), for inactives: top-dose activity change, negative = inhibition, usual class: inhibitors; actives 0.28% (n = 350,000); AID 485290, 2010; also: % is scaled to controls: 0 for no effect and ±100 for the full control effect; nearly all actives have a fitted effect of over 40% in size
Target sequence (Q9NUW8 whole entry, looked up): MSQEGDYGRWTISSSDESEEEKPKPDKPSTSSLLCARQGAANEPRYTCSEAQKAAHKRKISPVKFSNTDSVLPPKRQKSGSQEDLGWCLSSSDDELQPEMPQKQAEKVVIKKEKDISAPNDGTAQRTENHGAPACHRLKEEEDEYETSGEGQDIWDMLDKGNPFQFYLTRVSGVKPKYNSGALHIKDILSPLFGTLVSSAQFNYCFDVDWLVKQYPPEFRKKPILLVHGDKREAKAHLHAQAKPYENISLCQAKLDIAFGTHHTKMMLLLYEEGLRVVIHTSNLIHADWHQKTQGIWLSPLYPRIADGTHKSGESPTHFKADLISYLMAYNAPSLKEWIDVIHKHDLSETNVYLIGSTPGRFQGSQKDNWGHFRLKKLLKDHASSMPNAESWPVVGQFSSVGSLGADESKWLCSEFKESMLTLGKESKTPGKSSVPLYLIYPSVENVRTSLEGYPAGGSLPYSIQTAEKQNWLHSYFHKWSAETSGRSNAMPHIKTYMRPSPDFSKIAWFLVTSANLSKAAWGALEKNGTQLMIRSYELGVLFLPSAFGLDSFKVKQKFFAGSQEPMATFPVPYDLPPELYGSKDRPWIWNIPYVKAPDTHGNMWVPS
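Tdp1 1 nM final; 15 min RT w/ cpd; substrate 15 nM, 5 min; beads 10 ug/ml, 10 min; AlphaScreen read. Neg ctrl: no enzyme.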
DT40 TDP1 no CPT – qHTS for Inhibitors of human tyrosyl-DNA phosphodiesterase 1 (TDP1): qHTS in cells in absence of CPT; actives 15% (n = 420,000); DT40 Tdp1-/- hTDP1 cells, no CPT, ATP luminescence, 48 h; Potency, µM (top dose mostly 46.2 µM), for inactives: at the highest dose activity change, negative = growth inhibition, most hits filed as inhibitors; also: % is scaled to controls: 0 for no effect and ±100 for the full control effect; nearly all actives have a fitted effect of over 55% in size
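Compound effects on proliferation are scored in DT40 Tdp1-/-;hTDP1 cells in the absence of CPT. ATP levels (CellTiter-Glo luminescence) are recorded after a ≥48 hr, 37 °C incubation.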
DT40 TDP1 CPT – qHTS for Inhibitors of human tyrosyl-DNA phosphodiesterase 1 (TDP1): qHTS in cells in presence of CPT; actives 12% (n = 420,000); chicken DT40 Tdp1-/-;hTDP1 cells + 20 nM CPT, ATP luminescence, 48 h; AID 686979, 2013; Potency, µM (highest dose often 46.2 µM), inactives show at the top dose activity change, negative = growth inhibition, actives largely listed as inhibitors; also: % is scaled to controls: 0 for no effect and ±100 for the full control effect; nearly all actives have a fitted effect of over 55% in size
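Cell growth measured by CellTiter-Glo luminescence after a minimum 48 h, 37 C compound exposure with 20 nM CPT in Tdp1-knockout DT40 cells stably expressing hTDP1, seeded 400/well; qHTS titration format.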
Active calls of the source: *; u = inconclusive; x = no result given; [ ] = dose if it differs, or a comment. Unless noted, calls follow the shape of the dose curve; as a rule, active = well fitted curve in the direction sought with a large enough effect; inconclusive = small, poorly fitted or top-dose-only effect, or another doubt; inactive = no such curve, though single readings can be large; an effect the other way counts as inactive or inconclusive. Potency is read from the fitted curve at half-maximal effect.

SMILES | ClpP mod | TDP1 inh | DT40 TDP1 no CPT | DT40 TDP1 CPT
O=C(NCc1ccc2c(c1)OCO2)C1CCCN1C(=O)Nc1ccc(Cl)cc1 (centres undefined) | x | -1% | -13% | -1%
Cn1c(=O)[nH]c(=O)c2c1nc(CN1CCOCC1)n2CCc1ccccc1 | -1% | -12%[56.1 µM] | 8% | -14%
Cc1ccc2[nH]c(=O)c(CN(Cc3cccs3)C(=S)NCC3CCCO3)cc2c1 (centres undefined) | u | -5% | 13µM* | u
CCc1ccc(CN(Cc2ccco2)c2cnc(S(C)(=O)=O)nc2C(=O)Nc2c(C)cccc2C)cc1 | -14% | 2% | 18µM* | 16µM*
CC(C)c1ccc(OCC(=O)NNC(=S)NC(=O)c2cccs2)c(Br)c1 | -2% | 1% | 23µM* | 18µM*
CCCC(=O)c1c[nH]c(C(=O)NCCCN2CCOCC2)c1 | 25µM* | 1% | -15% | -3%
O=C(CCC(=O)c1ccc(F)cc1)OCc1nnc(-c2ccc([N+](=O)[O-])cc2)o1 | 1% | 0% | 1% | -27%
COc1cccc(NC(=S)Nc2ccc(O)cc2)c1 | 1% | x | 19% | -18%
Cc1cc(N/N=C/c2ccccc2O)c2ccccc2n1 | 1% | 5% | 16µM* | 16µM*
CC1CCC(C(C)C)C(OC(=O)Cn2c(-c3ccccc3)[n+](C)c3ccccc32)C1 (centres undefined) | -3% | 6% | 0.46µM* | 0.52µM*
C[C@@H](c1ccccc1)N1C[C@@H](COCc2ccccc2)Oc2cc(N3CCC[C@H]3C(N)=O)ccc2S1(=O)=O | 0% | x | u | u
COc1cc(=O)n2c(c1C(=O)NCc1ccco1)CCN(C(=O)c1ccccc1-c1ncc[nH]1)CC2 | x | x | -2% | 22%
Cc1nn(-c2ccccc2)c2sc(C(=O)OCn3nnc4ccccc4c3=O)cc12 | 10µM* | 8% | -2% | -18%
CCc1ccc(NC(=O)C(=O)NCC(c2cccnc2)N2CCN(C)CC2)cc1 (centres undefined) | -1% | 6% | u | -23%
N=c1n(CCO)c2ccccc2n1CCOc1ccc(F)cc1 | -1% | x | -82% | 21µM*
COc1ccc2c(c1)-c1ccccc1S(=O)(=O)N2C | 1% | 6% | u | u
COc1ccc(CC(=O)Nc2nc(OCC(F)(F)F)cnc2-c2ccc(Cl)cc2Cl)cc1 | -9% | x | u | u
Cc1ccc(C)c(C(O)c2ncc(-c3ccc(F)cc3)[nH]2)c1 (centres undefined) | 0% | x | 15µM* | 16µM*
COc1ccc(CCNC(=O)Cn2cc(S(=O)(=O)Cc3cccc(Cl)c3)c3ccccc32)cc1OC | 2% | 2% | 18µM* | u
CC(=O)C1CN(S(=O)(=O)c2ccc(C)cc2)C(c2ccccc2)CC1C (centres undefined) | 0% | x | u | u
O=C(CCCn1c(=O)c2ccccc2n(CC(=O)Nc2cccc(Cl)c2)c1=O)NCc1ccc2c(c1)OCO2 | 0% | 7% | 15µM* | u
CCOC(=O)C1CCCN(C(=O)CN2C(=O)/C(=C/c3ccc(OC)cc3)Oc3ccccc32)C1 (centres undefined) | 1% | 0% | 13µM* | u
Cc1ccc(S(=O)(=O)Nc2ccc(C(=O)Nc3ccncc3)cc2)cc1 | -12% | 1% | u | 15µM*
CCC(C)[C@H]1CNC(=S)N1CCc1cccc2ccccc12 (some centres undefined) | -1% | 6% | -27% | u
NC(=O)c1ccc(SCC(=O)NC2CCCCC2)c([N+](=O)[O-])c1 | x | 0% | -9% | 9%
SMILES | ClpP mod | TDP1 inh | DT40 TDP1 no CPT | DT40 TDP1 CPT
Cc1cc(NC(=O)c2cc(Cl)ccc2Cl)ccc1-c1cc2ccccc2oc1=O | 11µM* | 0%[12.3 µM] | u | -20%
CCc1ccc2oc(C(=O)Nc3ccccc3OC)cc(=O)c2c1 | 0% | 5% | -22% | -23%
Cc1nc(C(=O)N(C)C)nn1-c1ccc([N+](=O)[O-])cc1 | x | 1% | -19% | 10%
CCOc1cc(/C=C2\N=C(SC)SC2=O)cc([N+](=O)[O-])c1OC(C)=O | 1% | 8% | u | 18µM*
C=CCNC(=S)NNC(=O)c1cccn(Cc2ccc(Cl)cc2Cl)c1=O | 100% | 6% | u | 16µM*
CN(C)S(=O)(=O)c1cccc(NC(=O)/C=C/c2ccc(S(=O)(=O)N3CCOCC3)cc2)c1 | -3% | 3% | 18µM* | 15µM*
COc1ccc2cc(CN(C(=O)Nc3ccccc3)C3CCCC3)c(=O)[nH]c2c1 | -25% | 1% | -19% | u
CCc1nc2ccc(C(=O)NCc3ccc4c(c3)OCO4)cn2c1N(CCC(C)C)CCN(C)C | -4% | x | u | 21µM*
CN(C)CCNC(=O)Cn1ccc2cc(S(=O)(=O)N3CCCCCC3)ccc21 | -2% | 6% | u | -13%
Cc1ccc(CS(=O)Cc2ccc(C(=O)N3CCN(c4ccccc4)CC3)o2)cc1 (centres undefined) | 0% | 6% | u | 21µM*
CC1(C)OC(=O)C2=C(C[C@@H](CCC(F)(F)F)O[C@H]2c2ccc(F)cc2)O1 | 2% | x | 5% | 5%
C#CCOCCOCCOCCNc1nc(N2CCN(C(=O)CCCCCCCCCCNC(=O)[C@H](CCCCN)n3cc(C)nn3)CC2)nc(N2CCN(C(=O)CCCCCCCCCCNC(=O)[C@@H]([C@H](C)CC)n3cc(CCCCCN)nn3)CC2)n1 | x | 16% | x | x
Cc1ccc2nc(-c3ccc(N=Nc4cc(S(=O)(=O)O)c5ccccc5c4O)cc3)sc2c1S(=O)(=O)O | 4% | -7% | u | u
C[C@@H]1CN([C@H](C)CO)S(=O)(=O)c2ccc(C#CCN(C)C)cc2O[C@@H]1CN(C)Cc1ccccc1F | -1% | x | u | u
COCCNC(=S)NN=C1CCC(c2ccccc2)CC1 (centres undefined) | 0% | 9% | 5.2µM* | u
